Holding throughout (experiment): DAPPL (digital affinity profiling via proximity ligation, sequencing); 10 mM Tris-HCl pH 7.5, 50 mM NaCl, 1 mM DTT, 4% glycerol, room temperature, 30 min; GST-TFs on glutathione beads, 16-mer random dsDNA library, 0.1% formaldehyde crosslink after washing; high values mean tight binding
The target of one assay is T1, FLI1 (Homo sapiens, UniProt Q01543 1-452).
T1 sequence: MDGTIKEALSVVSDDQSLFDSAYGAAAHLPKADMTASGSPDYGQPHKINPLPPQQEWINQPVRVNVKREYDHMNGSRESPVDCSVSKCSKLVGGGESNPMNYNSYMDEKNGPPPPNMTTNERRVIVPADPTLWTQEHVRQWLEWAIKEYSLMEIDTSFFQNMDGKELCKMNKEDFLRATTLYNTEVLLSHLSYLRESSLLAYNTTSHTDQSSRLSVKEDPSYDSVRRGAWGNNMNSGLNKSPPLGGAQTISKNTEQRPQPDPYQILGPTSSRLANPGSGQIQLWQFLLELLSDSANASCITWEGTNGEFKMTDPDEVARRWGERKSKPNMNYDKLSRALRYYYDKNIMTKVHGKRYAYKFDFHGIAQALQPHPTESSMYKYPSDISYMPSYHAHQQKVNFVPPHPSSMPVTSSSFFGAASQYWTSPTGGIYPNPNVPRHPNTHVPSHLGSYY
Conditions: protein: recombinant; tags: N-terminal GST; dsDNA, one strand shown. In outline:
(§1)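 Each value of binding signal is a hexamer's read frequency for a factor divided by the same hexamer's frequency in the tag-only sample. Barcoded, bead-captured GST fusions of human transcription factors made in yeast were pooled with that sample and incubated with 200 nmole of a random double-stranded 16-mer DNA library in Tris/NaCl/DTT/glycerol buffer at room temperature for 30 min. Washing, 0.1% formaldehyde crosslinking, proximity ligation, PCR and Illumina NextSeq500 sequencing followed.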

Another assay deals with T2, ELK1 (Homo sapiens, UniProt P19419 1-428).
T2 sequence: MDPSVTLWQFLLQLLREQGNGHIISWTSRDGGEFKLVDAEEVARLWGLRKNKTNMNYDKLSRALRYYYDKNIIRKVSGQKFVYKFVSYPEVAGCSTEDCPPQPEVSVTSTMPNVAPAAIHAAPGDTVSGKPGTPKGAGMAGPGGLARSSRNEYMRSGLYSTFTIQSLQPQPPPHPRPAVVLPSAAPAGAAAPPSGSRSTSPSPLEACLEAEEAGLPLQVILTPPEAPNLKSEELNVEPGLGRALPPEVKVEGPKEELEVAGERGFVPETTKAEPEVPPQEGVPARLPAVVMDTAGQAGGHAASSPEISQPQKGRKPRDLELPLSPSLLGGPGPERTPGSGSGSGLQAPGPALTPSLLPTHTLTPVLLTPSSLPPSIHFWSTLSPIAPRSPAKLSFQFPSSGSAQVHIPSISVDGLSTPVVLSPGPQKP
Conditions: protein: recombinant; tags: N-terminal GST; dsDNA, one strand shown. In outline:
as §1

The next assay has as its target T3, GABPA (Homo sapiens, UniProt Q06546 1-454).
T3 sequence: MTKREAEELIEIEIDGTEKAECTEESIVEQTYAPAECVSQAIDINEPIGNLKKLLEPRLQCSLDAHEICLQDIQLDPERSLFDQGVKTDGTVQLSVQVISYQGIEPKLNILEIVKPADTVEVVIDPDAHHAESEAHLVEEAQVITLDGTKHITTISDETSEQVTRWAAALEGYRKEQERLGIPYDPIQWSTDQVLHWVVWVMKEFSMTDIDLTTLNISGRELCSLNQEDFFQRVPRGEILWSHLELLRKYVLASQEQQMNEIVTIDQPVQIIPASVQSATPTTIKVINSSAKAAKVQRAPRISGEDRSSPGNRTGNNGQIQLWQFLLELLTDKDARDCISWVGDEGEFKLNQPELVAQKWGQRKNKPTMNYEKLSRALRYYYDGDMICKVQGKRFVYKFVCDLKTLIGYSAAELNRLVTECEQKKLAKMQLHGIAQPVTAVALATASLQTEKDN
Conditions: protein: recombinant; tags: N-terminal GST; dsDNA, one strand shown. The procedure, abridged:
as §1

In a further assay the target is T4, ERG (Homo sapiens, UniProt P11308 1-479).
T4 sequence: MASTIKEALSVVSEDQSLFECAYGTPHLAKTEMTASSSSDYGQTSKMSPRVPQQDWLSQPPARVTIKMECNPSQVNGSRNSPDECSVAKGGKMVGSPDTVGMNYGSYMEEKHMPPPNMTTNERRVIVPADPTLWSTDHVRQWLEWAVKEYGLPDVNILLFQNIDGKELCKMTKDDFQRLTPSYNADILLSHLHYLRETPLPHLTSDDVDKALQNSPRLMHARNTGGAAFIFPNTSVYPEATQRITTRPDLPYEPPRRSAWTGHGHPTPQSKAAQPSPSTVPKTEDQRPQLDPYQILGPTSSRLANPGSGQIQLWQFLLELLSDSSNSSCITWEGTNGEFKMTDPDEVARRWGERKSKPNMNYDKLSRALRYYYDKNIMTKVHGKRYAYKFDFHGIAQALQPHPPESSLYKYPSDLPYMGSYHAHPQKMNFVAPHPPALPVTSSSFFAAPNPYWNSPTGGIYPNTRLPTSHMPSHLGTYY
Conditions: protein: recombinant; tags: N-terminal GST; dsDNA, one strand shown. In outline:
as §1

The target in another assay is ELF1 (Homo sapiens, UniProt P32519 1-619). Conditions: protein: recombinant; tags: N-terminal GST; dsDNA, one strand shown. The procedure, abridged: as §1
Sequence of ELF1 (P32519 whole entry): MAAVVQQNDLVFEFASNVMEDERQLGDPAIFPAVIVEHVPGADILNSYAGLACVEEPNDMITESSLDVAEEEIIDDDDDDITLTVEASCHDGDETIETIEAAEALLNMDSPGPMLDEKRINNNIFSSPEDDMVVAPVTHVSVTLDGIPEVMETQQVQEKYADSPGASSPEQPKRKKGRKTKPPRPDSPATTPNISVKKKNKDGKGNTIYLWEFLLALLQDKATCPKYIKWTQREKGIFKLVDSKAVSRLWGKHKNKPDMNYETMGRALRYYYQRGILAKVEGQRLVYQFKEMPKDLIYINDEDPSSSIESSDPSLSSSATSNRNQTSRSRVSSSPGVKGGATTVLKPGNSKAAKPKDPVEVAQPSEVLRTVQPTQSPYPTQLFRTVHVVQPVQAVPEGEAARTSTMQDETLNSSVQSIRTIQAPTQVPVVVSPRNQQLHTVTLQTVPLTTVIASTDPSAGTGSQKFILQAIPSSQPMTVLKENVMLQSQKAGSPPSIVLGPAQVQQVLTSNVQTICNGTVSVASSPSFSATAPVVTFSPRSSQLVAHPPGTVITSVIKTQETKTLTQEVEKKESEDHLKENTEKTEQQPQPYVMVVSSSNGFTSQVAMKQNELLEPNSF
The target in a further assay is T5, EHF (Homo sapiens, UniProt Q9NZC4 1-300).
T5 sequence: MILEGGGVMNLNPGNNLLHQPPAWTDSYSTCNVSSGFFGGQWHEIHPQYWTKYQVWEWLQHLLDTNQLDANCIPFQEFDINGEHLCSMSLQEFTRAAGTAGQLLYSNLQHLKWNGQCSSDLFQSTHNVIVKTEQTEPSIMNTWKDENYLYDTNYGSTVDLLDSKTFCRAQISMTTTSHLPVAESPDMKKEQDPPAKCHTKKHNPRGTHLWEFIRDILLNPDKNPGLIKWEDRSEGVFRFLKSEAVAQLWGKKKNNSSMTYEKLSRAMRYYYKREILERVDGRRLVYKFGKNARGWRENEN
Conditions: protein: recombinant; tags: N-terminal GST; dsDNA, one strand shown. In outline:
as §1

Another assay has as its target SPI1 (Homo sapiens, UniProt P17947 1-270). Conditions: protein: recombinant; tags: N-terminal GST; dsDNA, one strand shown. In outline:
as §1

For the next assay, the target named is SPIB (Homo sapiens, UniProt Q01892 1-262). The following applies: protein: recombinant; tags: N-terminal GST; dsDNA, one strand shown. The procedure, abridged: as §1
Sequence of SPIB (Q01892 whole entry): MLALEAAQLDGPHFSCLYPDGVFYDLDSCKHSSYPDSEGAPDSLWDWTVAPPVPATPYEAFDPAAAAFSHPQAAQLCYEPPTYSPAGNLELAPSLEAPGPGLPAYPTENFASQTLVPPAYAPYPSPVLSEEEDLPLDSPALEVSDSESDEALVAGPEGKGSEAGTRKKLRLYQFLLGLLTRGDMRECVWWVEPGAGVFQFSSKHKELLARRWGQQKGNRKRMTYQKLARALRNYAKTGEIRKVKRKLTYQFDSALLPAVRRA
The target in another assay is T6, ELK3 (Homo sapiens, UniProt P41970 1-407).
T6 sequence: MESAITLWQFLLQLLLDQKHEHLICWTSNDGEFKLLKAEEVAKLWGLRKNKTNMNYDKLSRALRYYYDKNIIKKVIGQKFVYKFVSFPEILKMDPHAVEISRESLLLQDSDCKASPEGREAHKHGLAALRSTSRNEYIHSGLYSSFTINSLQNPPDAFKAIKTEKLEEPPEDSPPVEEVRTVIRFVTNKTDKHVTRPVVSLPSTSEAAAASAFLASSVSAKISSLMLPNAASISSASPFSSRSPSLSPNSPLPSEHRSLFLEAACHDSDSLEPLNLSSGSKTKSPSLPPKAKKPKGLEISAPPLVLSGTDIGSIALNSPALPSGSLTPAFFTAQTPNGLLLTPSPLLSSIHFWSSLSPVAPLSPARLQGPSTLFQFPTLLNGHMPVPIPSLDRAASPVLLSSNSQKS
Conditions: protein: recombinant; tags: N-terminal GST; dsDNA, one strand shown. In outline:
as §1

Another assay addresses T7, FEV (Homo sapiens, UniProt Q99581 1-238).
T7 sequence: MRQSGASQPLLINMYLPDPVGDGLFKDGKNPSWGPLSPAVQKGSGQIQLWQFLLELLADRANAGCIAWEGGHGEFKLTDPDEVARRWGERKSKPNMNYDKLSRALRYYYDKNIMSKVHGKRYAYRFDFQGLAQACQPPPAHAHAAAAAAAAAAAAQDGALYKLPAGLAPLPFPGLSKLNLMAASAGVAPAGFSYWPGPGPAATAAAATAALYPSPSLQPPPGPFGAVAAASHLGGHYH
Conditions: protein: recombinant; tags: N-terminal GST; dsDNA, one strand shown. In outline:
as §1

A further assay addresses ETV5 (Homo sapiens, UniProt P41161 1-510). Conditions: protein: recombinant; tags: N-terminal GST; dsDNA, one strand shown. The procedure, abridged:
as §1

A further assay addresses HSF1 (Homo sapiens, UniProt Q00613 1-529). Conditions: protein: recombinant; tags: N-terminal GST; chain copies: 3; dsDNA, one strand shown. In outline:
as §1

A further assay concerns the target ELF4 (Homo sapiens, UniProt Q99607 1-663). Conditions: protein: recombinant; tags: N-terminal GST; dsDNA, one strand shown. In outline:
as §1

In another assay the target is T8, ELK4 (Homo sapiens, UniProt P28324-2 1-405).
T8 sequence: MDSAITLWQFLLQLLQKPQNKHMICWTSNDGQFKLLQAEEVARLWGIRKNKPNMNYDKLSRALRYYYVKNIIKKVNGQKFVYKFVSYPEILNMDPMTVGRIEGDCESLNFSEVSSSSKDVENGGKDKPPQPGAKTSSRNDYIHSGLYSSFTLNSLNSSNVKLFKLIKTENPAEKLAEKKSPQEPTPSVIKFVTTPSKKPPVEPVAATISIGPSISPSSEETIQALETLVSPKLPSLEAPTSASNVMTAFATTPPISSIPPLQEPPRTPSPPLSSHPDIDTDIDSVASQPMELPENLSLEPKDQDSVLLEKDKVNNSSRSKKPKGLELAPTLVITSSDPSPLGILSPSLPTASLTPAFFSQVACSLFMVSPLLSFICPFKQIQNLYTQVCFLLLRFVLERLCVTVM
Conditions: protein: recombinant; tags: N-terminal GST; dsDNA, one strand shown. The procedure, abridged: as §1

Another assay concerns the target T9, ETV2 (Homo sapiens, UniProt O00321 1-342).
T9 sequence: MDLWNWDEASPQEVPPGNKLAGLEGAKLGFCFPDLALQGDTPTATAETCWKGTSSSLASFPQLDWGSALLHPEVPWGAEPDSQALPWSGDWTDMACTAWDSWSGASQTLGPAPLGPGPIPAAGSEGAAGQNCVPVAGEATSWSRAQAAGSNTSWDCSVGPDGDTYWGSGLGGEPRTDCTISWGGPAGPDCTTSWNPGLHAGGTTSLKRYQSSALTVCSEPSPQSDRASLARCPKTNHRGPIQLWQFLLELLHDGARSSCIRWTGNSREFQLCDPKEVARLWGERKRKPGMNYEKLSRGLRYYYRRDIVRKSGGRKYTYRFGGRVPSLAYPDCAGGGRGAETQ
The following applies: protein: recombinant; tags: N-terminal GST; dsDNA, one strand shown. In outline: as §1

In the next assay the target is T10, ELF3 (Homo sapiens, UniProt P78545 1-371).
T10 sequence: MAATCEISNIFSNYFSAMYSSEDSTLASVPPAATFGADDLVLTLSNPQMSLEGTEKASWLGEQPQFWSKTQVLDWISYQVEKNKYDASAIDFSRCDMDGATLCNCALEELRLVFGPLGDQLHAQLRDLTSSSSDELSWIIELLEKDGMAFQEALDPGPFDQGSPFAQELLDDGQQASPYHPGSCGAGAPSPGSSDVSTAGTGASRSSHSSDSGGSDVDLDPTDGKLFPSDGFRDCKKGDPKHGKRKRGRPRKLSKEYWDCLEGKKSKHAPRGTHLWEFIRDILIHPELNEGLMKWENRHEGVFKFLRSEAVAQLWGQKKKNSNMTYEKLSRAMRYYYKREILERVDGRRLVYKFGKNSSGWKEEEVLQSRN
Conditions: protein: recombinant; tags: N-terminal GST; dsDNA, one strand shown. The procedure, abridged: as §1

For the next assay, the target named is CRX (Homo sapiens, UniProt O43186 1-299). The following applies: protein: recombinant; tags: N-terminal GST; dsDNA, one strand shown. In outline:
as §1

Another assay has as its target ETV1 (Homo sapiens, UniProt P50549 1-477). The following applies: protein: recombinant; tags: N-terminal GST; dsDNA, one strand shown. The procedure, abridged:
as §1

Sequence of HSF1 (Q00613 whole entry): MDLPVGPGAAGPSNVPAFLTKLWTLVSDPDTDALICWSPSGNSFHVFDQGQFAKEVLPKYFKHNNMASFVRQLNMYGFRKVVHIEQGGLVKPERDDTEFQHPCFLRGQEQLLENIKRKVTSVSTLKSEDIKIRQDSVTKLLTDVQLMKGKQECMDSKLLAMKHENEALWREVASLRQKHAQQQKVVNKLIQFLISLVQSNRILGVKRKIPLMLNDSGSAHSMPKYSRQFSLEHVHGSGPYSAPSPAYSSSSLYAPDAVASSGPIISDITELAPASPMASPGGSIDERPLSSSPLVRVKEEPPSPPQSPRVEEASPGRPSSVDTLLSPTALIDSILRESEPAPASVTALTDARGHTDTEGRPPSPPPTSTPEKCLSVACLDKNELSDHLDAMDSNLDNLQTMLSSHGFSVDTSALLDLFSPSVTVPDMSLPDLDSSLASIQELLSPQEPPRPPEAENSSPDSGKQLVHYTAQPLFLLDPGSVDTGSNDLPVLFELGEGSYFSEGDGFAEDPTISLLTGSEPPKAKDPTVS
Sequence of ETV1 (P50549 whole entry): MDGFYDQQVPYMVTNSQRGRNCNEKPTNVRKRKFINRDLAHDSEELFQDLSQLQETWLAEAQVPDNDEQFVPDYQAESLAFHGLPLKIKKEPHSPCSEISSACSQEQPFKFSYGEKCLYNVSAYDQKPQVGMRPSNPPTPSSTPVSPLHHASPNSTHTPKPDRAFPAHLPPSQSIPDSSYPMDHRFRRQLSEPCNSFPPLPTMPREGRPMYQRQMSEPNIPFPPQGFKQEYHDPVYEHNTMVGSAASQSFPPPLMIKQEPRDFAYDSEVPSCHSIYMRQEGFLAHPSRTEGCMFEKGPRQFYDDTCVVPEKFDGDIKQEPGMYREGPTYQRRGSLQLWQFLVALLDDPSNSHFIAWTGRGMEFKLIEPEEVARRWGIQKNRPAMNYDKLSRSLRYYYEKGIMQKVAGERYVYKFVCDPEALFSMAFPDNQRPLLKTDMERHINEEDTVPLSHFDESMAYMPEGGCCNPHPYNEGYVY
Sequence of CRX (O43186 whole entry): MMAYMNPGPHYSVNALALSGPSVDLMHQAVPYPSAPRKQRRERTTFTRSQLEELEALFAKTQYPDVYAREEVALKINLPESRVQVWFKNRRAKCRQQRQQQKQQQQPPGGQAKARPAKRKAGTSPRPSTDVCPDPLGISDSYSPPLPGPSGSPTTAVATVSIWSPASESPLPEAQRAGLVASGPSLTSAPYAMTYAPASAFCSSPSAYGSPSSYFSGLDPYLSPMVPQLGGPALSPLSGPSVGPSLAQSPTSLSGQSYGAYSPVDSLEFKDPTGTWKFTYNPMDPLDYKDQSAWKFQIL
Sequence of ELF4 (Q99607 whole entry): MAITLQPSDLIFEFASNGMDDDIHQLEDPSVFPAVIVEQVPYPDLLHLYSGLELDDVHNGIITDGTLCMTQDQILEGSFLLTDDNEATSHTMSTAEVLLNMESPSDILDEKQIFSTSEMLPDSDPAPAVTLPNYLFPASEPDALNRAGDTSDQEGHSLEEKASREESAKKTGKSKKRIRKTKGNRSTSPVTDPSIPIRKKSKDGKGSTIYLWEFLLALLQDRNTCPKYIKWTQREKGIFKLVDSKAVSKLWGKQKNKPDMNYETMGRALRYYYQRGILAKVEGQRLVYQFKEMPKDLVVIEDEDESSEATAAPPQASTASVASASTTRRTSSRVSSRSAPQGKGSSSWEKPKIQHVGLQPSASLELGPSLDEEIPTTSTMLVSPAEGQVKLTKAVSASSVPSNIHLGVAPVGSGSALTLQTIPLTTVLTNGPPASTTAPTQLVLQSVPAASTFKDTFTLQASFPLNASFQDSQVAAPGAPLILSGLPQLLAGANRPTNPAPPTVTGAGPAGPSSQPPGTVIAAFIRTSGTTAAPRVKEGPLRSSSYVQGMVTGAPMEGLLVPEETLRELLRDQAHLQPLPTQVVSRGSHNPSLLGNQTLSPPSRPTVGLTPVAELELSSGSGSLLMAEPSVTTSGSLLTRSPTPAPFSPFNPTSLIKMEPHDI
Sequence of ETV5 (P41161 whole entry): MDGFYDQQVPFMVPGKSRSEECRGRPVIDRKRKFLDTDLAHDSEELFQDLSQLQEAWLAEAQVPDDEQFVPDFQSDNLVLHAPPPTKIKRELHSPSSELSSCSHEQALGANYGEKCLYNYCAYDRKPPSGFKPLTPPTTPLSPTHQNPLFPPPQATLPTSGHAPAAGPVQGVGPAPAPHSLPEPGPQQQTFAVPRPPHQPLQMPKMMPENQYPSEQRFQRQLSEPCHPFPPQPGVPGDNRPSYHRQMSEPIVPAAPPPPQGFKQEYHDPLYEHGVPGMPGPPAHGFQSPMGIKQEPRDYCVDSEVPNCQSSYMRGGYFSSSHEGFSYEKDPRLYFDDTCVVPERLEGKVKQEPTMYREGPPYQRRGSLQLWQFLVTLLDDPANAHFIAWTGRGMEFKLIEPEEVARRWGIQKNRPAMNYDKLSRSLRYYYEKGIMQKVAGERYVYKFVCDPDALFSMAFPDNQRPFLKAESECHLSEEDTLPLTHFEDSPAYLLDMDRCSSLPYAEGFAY

For the sequence AAGGTA, the binding signal is 1.1 fold enrichment (6-mer frequency, TF over GST control) with FLI1; 1.08 fold enrichment (6-mer frequency, TF over GST control) with ELK1; 1.18 fold enrichment (6-mer frequency, TF over GST control) in the assay with GABPA; 1.05 fold enrichment (6-mer frequency, TF over GST control) with ERG; 1.13 fold enrichment (6-mer frequency, TF over GST control) in the assay with ELF1; 1.1 fold enrichment (6-mer frequency, TF over GST control) with EHF. Further, the binding signal with SPI1 is 1.07 fold enrichment (6-mer frequency, TF over GST control); in the assay with SPIB it was 1.05 fold enrichment (6-mer frequency, TF over GST control); with ELK3, 1.09 fold enrichment (6-mer frequency, TF over GST control); in the assay with FEV, 1.02 fold enrichment (6-mer frequency, TF over GST control); in the assay with ETV5, 1.11 fold enrichment (6-mer frequency, TF over GST control); in the assay with HSF1, 1.11 fold enrichment (6-mer frequency, TF over GST control). Also, the binding signal is 1.1 fold enrichment (6-mer frequency, TF over GST control) in the assay with ELF4; 1.14 fold enrichment (6-mer frequency, TF over GST control) in the assay with ELK4; 1.07 fold enrichment (6-mer frequency, TF over GST control) with ETV2; 1.16 fold enrichment (6-mer frequency, TF over GST control) with ELF3; 1.05 fold enrichment (6-mer frequency, TF over GST control) with CRX; 1.11 fold enrichment (6-mer frequency, TF over GST control) with ETV1.
